The values that follow come from PubChem BioAssay (NCI).

Some test systems named below: NCI-H23 lung; NCI-H226 lung; NCI-H322M lung; HOP-62 NSCLC; NCI-H460 lung; HOP-92 NSCLC; NCI-H522 lung; A549/ATCC NSCLC; 786-0 renal; COLO 205 colon; DU-145 prostate; K-562 leukemia; MALME-3M melanoma; MDA-MB-231 breast; RXF 393 renal; SF-268 CNS; SF-295 CNS; SF-539 CNS; UACC-257 melanoma; M14 melanoma.
Holding throughout (assay): NCI-60 one-dose screen, 48 h (100 = growth as untreated, 0 = no growth, -100 = all killed)
Holding throughout (conditions): 10 µM unless noted

Compounds without any hit were thinned out: in the full panel of roughly 83,000, 20% have a hit.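 In brief: 96-well plates, 48 h treatment, single concentration, percent growth endpoint.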 Unmarked numbers belong to inactive results. The source made the active and inactive calls. The calls were made as follows: active = growth percent below 10; inactive = the rest.

As for `Cn1ccc(=O)c(S(N)(=O)=O)c1`, the growth is 95.6% in the assay on NCI-H23 lung; 108% in the assay with NCI-H226 lung; 108% with NCI-H322M lung; 92.4% in the assay with HOP-62 NSCLC; 102% in the assay with NCI-H460 lung; 89.3% in the assay on HOP-92 NSCLC. The growth was 96.2% in the assay with NCI-H522 lung; 99.7% in the assay with A549/ATCC NSCLC; 103% in the assay with 786-0 renal; 117% in the assay with COLO 205 colon; 119% with DU-145 prostate; 93.4% in the assay with K-562 leukemia. Besides, the growth is 95.5% in the assay with MALME-3M melanoma; 101% with MDA-MB-231 breast; 85.8% with RXF 393 renal; 100% with SF-268 CNS; 102% in the assay with SF-295 CNS; 103% with SF-539 CNS. The growth in the assay with UACC-257 melanoma is 109%.
For the compound `COc1cc(/C=C/C(=O)/C=C/c2cc(OC)c3c(c2)OCO3)cc2c1OCO2`, the growth in the assay on NCI-H23 lung is 80.5%; in the assay on NCI-H226 lung it was 78.8%; with NCI-H322M lung, 108%; with HOP-62 NSCLC, 106%; in the assay with NCI-H460 lung it was 105%; in the assay with HOP-92 NSCLC it was 83.9%. The growth in the assay with NCI-H522 lung was 101%; in the assay with A549/ATCC NSCLC, 93.5%; in the assay on 786-0 renal, 100%; in the assay with COLO 205 colon, 96.5%; with DU-145 prostate, 107%; in the assay on K-562 leukemia, 50.9%. The growth is 98.2% with MALME-3M melanoma; 80.2% in the assay with MDA-MB-231 breast; 72.4% in the assay with RXF 393 renal; 88.7% with SF-268 CNS; 94.5% in the assay with SF-295 CNS; 100% in the assay on SF-539 CNS. Moreover, the growth was 103% in the assay with UACC-257 melanoma and 31.2% in the assay on M14 melanoma.
For `CCOC(=O)c1cn2c3c(cc(C)cc3c1=O)C(=O)/C(=C/c1ccccc1)C2`, the growth in the assay on NCI-H23 lung was 108%; in the assay with NCI-H226 lung, 94%; with NCI-H322M lung, 96.9%; in the assay on HOP-62 NSCLC, 79.2%; with NCI-H460 lung, 104%; in the assay on HOP-92 NSCLC, 57.1%. The growth was 75.8% with NCI-H522 lung; 89.1% with A549/ATCC NSCLC; 82.7% in the assay with 786-0 renal; 93.4% in the assay on COLO 205 colon; 106% in the assay on DU-145 prostate; 79.7% in the assay with K-562 leukemia. The growth in the assay on MALME-3M melanoma was 112%; in the assay on MDA-MB-231 breast it was 87.2%; with RXF 393 renal, 74.6%; in the assay on SF-268 CNS it was 95.7%; in the assay with SF-295 CNS, 92.6%; in the assay with SF-539 CNS, 87.8%. The growth in the assay with UACC-257 melanoma was 78.4%; in the assay on M14 melanoma, 101%.
Regarding `COC(=O)C(Sc1ccc(Cl)cc1)C1SC(=S)N(Cc2ccccc2)C1=O` (centres undefined), the growth in the assay with NCI-H23 lung is 97.3%; with NCI-H226 lung, 116%; in the assay with NCI-H322M lung, 105%; with HOP-62 NSCLC, 95.1%; in the assay on NCI-H460 lung, 107%; with HOP-92 NSCLC it was 104%. The growth with NCI-H522 lung is 96.7%; with A549/ATCC NSCLC, 98.2%; with 786-0 renal it was 103%; in the assay on COLO 205 colon it was 117%; in the assay with DU-145 prostate, 102%; in the assay on K-562 leukemia it was 44%. Also, the growth with MALME-3M melanoma is 98.9%; in the assay on MDA-MB-231 breast, 98.9%; with RXF 393 renal it was 106%; in the assay with SF-268 CNS, 87.7%; in the assay on SF-295 CNS, 75.6%; in the assay on SF-539 CNS, 109%. Also, the values for the growth in the assay with UACC-257 melanoma and with M14 melanoma were 92.2% and 100%, respectively.
As for `O=C1/C(=C/c2ccccc2)CN(C(=O)CCN2CCC(=NO)CC2)C/C1=C\c1ccccc1`, the growth was 1.59% (active) in the assay with NCI-H23 lung; 104% in the assay on NCI-H226 lung; 34% in the assay with NCI-H322M lung; 49.9% in the assay on HOP-62 NSCLC; -32.2% (active) with NCI-H460 lung; 77.6% in the assay on HOP-92 NSCLC. Further, the growth is -61.4% (active) in the assay with NCI-H522 lung; 71.3% in the assay with A549/ATCC NSCLC; -25.8% (active) in the assay on 786-0 renal; -46.8% (active) in the assay with COLO 205 colon; 16.1% in the assay on DU-145 prostate; 6.48% (active) in the assay on K-562 leukemia. In addition, the growth was -13.2% (active) in the assay with MALME-3M melanoma; -32.1% (active) in the assay on MDA-MB-231 breast; -71% (active) in the assay with RXF 393 renal; 7.27% (active) with SF-268 CNS; -10.5% (active) in the assay with SF-295 CNS; -30.5% (active) in the assay with SF-539 CNS. Also, the growth in the assay on UACC-257 melanoma was 11.3%; with M14 melanoma, 0.212% (active).
Turning to `CCN(CC)c1ccc(CNc2ccnc3ccccc23)cc1`, the growth was 28.8% in the assay on NCI-H23 lung; 58.6% with NCI-H226 lung; 70.6% in the assay on NCI-H322M lung; 66% in the assay on HOP-62 NSCLC; 55.2% in the assay on NCI-H460 lung; -6.79% (active) in the assay on HOP-92 NSCLC. Further, the growth is 56.2% in the assay on NCI-H522 lung; 58.9% in the assay with A549/ATCC NSCLC; 72.5% with 786-0 renal; 25.6% in the assay with COLO 205 colon; 70% in the assay with DU-145 prostate; 9.95% (active) in the assay on K-562 leukemia. Further, the growth in the assay on MALME-3M melanoma is 49.5%; with MDA-MB-231 breast, 70.2%; in the assay on RXF 393 renal, 71.7%; with SF-268 CNS, 82.3%; in the assay with SF-295 CNS, 51.4%; in the assay on SF-539 CNS, 69.7%. For the same compound, the growth in the assay on UACC-257 melanoma is 36.2%; in the assay on M14 melanoma, 56.2%.
Consider `COc1ccc(-c2nc(/C=C3/C(=O)Nc4ccc(F)cc43)c3ccccn23)cc1`, for which the growth in the assay on NCI-H23 lung is 97.8%; in the assay with NCI-H226 lung it was 114%; in the assay with NCI-H322M lung it was 126%; in the assay on HOP-62 NSCLC, 108%; in the assay with NCI-H460 lung, 94.8%; in the assay on HOP-92 NSCLC, 92.3%. Also, the growth is 104% in the assay on NCI-H522 lung; 99.4% in the assay on A549/ATCC NSCLC; 98.8% in the assay on 786-0 renal; 97.3% in the assay with COLO 205 colon; 102% in the assay with DU-145 prostate; 87.2% with K-562 leukemia. For the same compound, the growth was 130% in the assay with MALME-3M melanoma; 89.2% in the assay on MDA-MB-231 breast; 112% with RXF 393 renal; 107% in the assay with SF-268 CNS; 140% with SF-295 CNS; 117% in the assay on SF-539 CNS. The growth with UACC-257 melanoma was 102%; with M14 melanoma, 106%.
Turning to `COc1ccc(-n2c(-c3ccccc3)c(-c3ccccc3)c3c(SCC(=O)N/N=C/c4ccc(Cl)cc4)ncnc32)cc1`, the growth with NCI-H23 lung is 68.2%; with NCI-H226 lung, 76.6%; in the assay with NCI-H322M lung, 97.2%; with HOP-62 NSCLC it was 85.5%; in the assay with NCI-H460 lung, 102%; in the assay with HOP-92 NSCLC it was 66.8%. Further, the growth in the assay with NCI-H522 lung is 83.5%; in the assay on A549/ATCC NSCLC, 93.1%; with 786-0 renal, 92.5%; in the assay on COLO 205 colon, 104%; in the assay on DU-145 prostate it was 95.4%; with K-562 leukemia it was 80.7%. Besides, the growth with MALME-3M melanoma was 107%; with MDA-MB-231 breast, 82.1%; in the assay with RXF 393 renal it was 97.3%; in the assay on SF-268 CNS, 88.5%; in the assay with SF-295 CNS, 92.9%; in the assay with SF-539 CNS, 93.8%. Also, the growth in the assay on UACC-257 melanoma was 95.1%; in the assay on M14 melanoma, 99.5%.
